The values below come from the antibiotic and cytotoxicity screens of Wong et al. (2023).

Among all 39,000 compounds or so, about 3,300 (8.5%) were called active. This is one part of a sample in which actives are shown more often than they occur.

The assay deals with HepG2. The experiment in a line: cytotoxicity call (relative viability < 0.9). Conditions: 10 µM.
Regarding `COc1cccc(-c2cn(CC[C@@H]3CC[C@@H](NS(=O)(=O)c4ccccc4Cl)[C@H](CO)O3)nn2)c1`, the cytotoxicity call is “inactive”.

As for `C[C@@H]1CCCCO[C@@H](CN(C)Cc2ccc3c(c2)OCO3)[C@H](C)CN([C@H](C)CO)C(=O)c2cc(NC(=O)Nc3ccc(C(F)(F)F)cc3)ccc2O1`, the cytotoxicity call is “active”.

Consider `Cc1ccc(S(=O)(=O)Nc2ccc3c(c2)C(=O)N([C@@H](C)CO)C[C@@H](C)[C@@H](CN(C)C(=O)CCC(F)(F)F)OCCCC[C@@H](C)O3)cc1`, for which the cytotoxicity call was “inactive”.

For the compound `COc1cccc(S(=O)(=O)N(C)C[C@H]2Oc3ncc(-c4cccc(C(=O)N(C)C)c4)cc3C(=O)N([C@H](C)CO)C[C@@H]2C)c1`, the cytotoxicity call was “inactive”.

For `N#C[C@@H]1C(=O)NC(=O)[C@@H](C#N)C12CCCC2`, the cytotoxicity call is “inactive”.

As for `C[C@H]1CN([C@@H](C)CO)C(=O)Cc2cc(NC(=O)CCC(F)(F)F)ccc2O[C@@H]1CN(C)Cc1ccc(-c2ccccc2)cc1`, the cytotoxicity call was “active”.

Turning to `C[C@H](CO)N1C[C@H](C)[C@H](CN(C)C(=O)Nc2ccccc2C(F)(F)F)OCc2cn(nn2)CCCC1=O`, the cytotoxicity call was “inactive”.

For `COc1ccc(NC(=O)N(C)C[C@@H]2Oc3ccc(NC(=O)Nc4ccc(C(F)(F)F)cc4)cc3C(=O)N([C@@H](C)CO)C[C@@H]2C)cc1`, the cytotoxicity call was “inactive”.

In the case of `C/C=C/c1cnc2c(c1)C(=O)N([C@H](C)CO)C[C@@H](C)[C@@H](CN(C)S(=O)(=O)c1ccc(OC)cc1)O2`, the cytotoxicity call was “inactive”.

With `Cc1ccc(S(=O)(=O)N(C)C[C@H]2OCCCC[C@H](C)Oc3ccc(NC(=O)Cc4ccccc4)cc3C(=O)N([C@@H](C)CO)C[C@@H]2C)cc1`, the cytotoxicity call was “active”.

Regarding `C[C@H]1CN([C@@H](C)CO)C(=O)Cc2cc(NC(=O)Cc3ccccc3)ccc2O[C@H]1CN(C)S(C)(=O)=O`, the cytotoxicity call is “inactive”.

As to `COc1ccc(CN(C)C[C@@H]2OCCCC[C@@H](C)Oc3ccc(NC(=O)Nc4ccc(F)cc4)cc3C(=O)N([C@H](C)CO)C[C@H]2C)cc1`, the cytotoxicity call is “active”.

Turning to `C[C@@H]1CN([C@@H](C)CO)C(=O)c2cccc(NC(=O)C3CCOCC3)c2O[C@H]1CN(C)Cc1ccccc1`, the cytotoxicity call was “inactive”.

For the compound `COc1ccc(NC(=O)Nc2cccc3c2O[C@@H](CN(C)C(=O)Nc2ccc(C(F)(F)F)cc2)[C@@H](C)CN([C@@H](C)CO)C3=O)cc1`, the cytotoxicity call is “inactive”.

Turning to `CO[C@@H]1CN(C)C(=O)c2ccc(NS(C)(=O)=O)cc2OC[C@@H](C)N(C(=O)CN(C)C)C[C@@H]1C`, the cytotoxicity call is “inactive”.

Take `O=C1C[C@@H](c2ccc(O[C@@H]3O[C@H](CO)[C@@H](O)[C@H](O)[C@H]3O)cc2)Oc2cc(O)ccc21`: the cytotoxicity call is “inactive”.

`C[C@@H]1CN([C@@H](C)CO)C(=O)c2cccc(NS(=O)(=O)c3ccc(F)cc3)c2O[C@H]1CN(C)Cc1ccc(Oc2ccccc2)cc1`: the cytotoxicity call is “inactive”.

For `COCCCCC(=NOCCN)c1ccc(C(F)(F)F)cc1.O=C(O)C=CC(=O)O`, the cytotoxicity call was “active”.

As to `COc1ccc(NC(=O)Nc2ccc3c(c2)[C@@H]2C[C@H](CC(=O)NCc4ccccn4)O[C@H](CO)[C@@H]2O3)cc1`, the cytotoxicity call was “inactive”.

`C[C@@H]1CCCCO[C@H](CN(C)Cc2ccc(Cl)c(Cl)c2)[C@@H](C)CN([C@@H](C)CO)C(=O)c2cc(NS(=O)(=O)c3ccc(Cl)cc3)ccc2O1`: the cytotoxicity call is “active”.

`C=CCOC(=O)[C@H]1[C@@H]2C(=O)O[C@@H](c3ccccc3)[C@@H](c3ccccc3)N2[C@@H](c2ccc(OCCOC(=O)[C@H]3C[C@H]4C(=O)NCC(=O)N4[C@H]3c3cccc(OCCO)c3)cc2)[C@]12C(=O)Nc1ccc(I)cc12`: the cytotoxicity call was “inactive”.

Consider `C[C@@H]1CN([C@H](C)CO)C(=O)c2cccc(NS(=O)(=O)c3cn(C)cn3)c2O[C@@H]1CN(C)C(=O)Nc1ccc2c(c1)OCO2`, for which the cytotoxicity call was “inactive”.

With `C=CC[C@@H](CC(=O)N[C@@H](CO)Cc1ccccc1)C(=O)N1CCC[C@@H]1COC(=O)[C@@H](CC=C)NC(=O)OCC1c2ccccc2-c2ccccc21`, the cytotoxicity call is “inactive”.

Take `C[C@H]1CCCCO[C@H](CN(C)C(=O)C2CCCCC2)[C@@H](C)CN([C@@H](C)CO)C(=O)c2cc(NC(=O)Nc3ccccc3)ccc2O1`: the cytotoxicity call was “inactive”.

`C[C@@H]1CCCCO[C@@H](CN(C)S(=O)(=O)c2ccc(F)cc2)[C@H](C)CN([C@H](C)CO)C(=O)c2cc(NC(=O)Nc3ccc(F)cc3)ccc2O1`: the cytotoxicity call was “active”.

Take `Nc1ccc(Cl)nn1`: the cytotoxicity call is “inactive”.

With `C[C@@H](O[C@H]1OCCN(Cc2n[nH]nc2CN(C)C)[C@H]1c1ccc(F)cc1)c1cc(C(F)(F)F)cc(C(F)(F)F)c1`, the cytotoxicity call is “active”.

As for `C[C@@H]1CCCCO[C@@H](CN(C)C(=O)Nc2cccc3ccccc23)[C@H](C)CN([C@H](C)CO)C(=O)c2cc(N(C)C)ccc2O1`, the cytotoxicity call is “inactive”.

Turning to `CN1C(=O)c2cc(NS(=O)(=O)c3ccc(F)cc3)ccc2OC[C@H]2O[C@@H](CC(=O)Nc3cccc4ccccc34)CC[C@@H]21`, the cytotoxicity call is “inactive”.

On to `CN(C)CCCNC(=O)C[C@@H]1CC[C@@H]2[C@H](COC[C@H](O)CN2S(=O)(=O)c2ccccc2)O1`, for which the cytotoxicity call was “inactive”.

Turning to `C[C@H]1CN([C@@H](C)CO)S(=O)(=O)c2ccc(C#CC3CC3)cc2O[C@H]1CN(C)Cc1ccccc1F`, the cytotoxicity call is “inactive”.

For `Cc1noc(C)c1S(=O)(=O)Nc1ccc2c(c1)CC(=O)N([C@@H](C)CO)C[C@@H](C)[C@H](CN(C)C(=O)Nc1ccccc1)O2`, the cytotoxicity call is “inactive”.

Consider `CCS(=O)(=O)N1C[C@]2(C1)CN([C@H](CO)c1c2c2ccc(cc2n1C)OC)S(=O)(=O)c1ccccc1`, for which the cytotoxicity call is “inactive”.

With `COc1cc(OC)nc(N=CNO)n1`, the cytotoxicity call is “inactive”.

As for `C[C@@H]1CCCCO[C@@H](CN(C)S(=O)(=O)c2ccc(F)cc2)[C@H](C)CN([C@@H](C)CO)C(=O)c2cc(NC(=O)Nc3ccc(C(F)(F)F)cc3)ccc2O1`, the cytotoxicity call is “inactive”.

`COc1ccc(S(=O)(=O)Nc2cccc3c2O[C@H](CN(C)S(=O)(=O)c2ccccc2)[C@H](C)CN([C@@H](C)CO)C3=O)cc1`: the cytotoxicity call is “inactive”.

Regarding `C[C@H]1CN([C@@H](C)CO)C(=O)c2cc(NC(=O)CCN3CCOCC3)ccc2O[C@@H]1CN(C)C(=O)Nc1ccc2c(c1)OCO2`, the cytotoxicity call is “inactive”.

With `O=C(C[C@H]1C[C@@H]2c3cc(NC(=O)Nc4ccc(C(F)(F)F)cc4)ccc3O[C@@H]2[C@H](CO)O1)NCc1cc(F)ccc1F`, the cytotoxicity call is “inactive”.

Take `C[C@H](CO)N1C[C@H](C)[C@H](CN(C)Cc2ccc3c(c2)OCO3)Oc2ccc(NC(=O)Nc3cccc4ccccc34)cc2CC1=O`: the cytotoxicity call was “inactive”.

As for `C[C@@H]1CCCCO[C@@H](CN(C)C(=O)Nc2ccc(C(F)(F)F)cc2)[C@H](C)CN([C@@H](C)CO)C(=O)c2cc(NS(=O)(=O)c3ccccc3)ccc2O1`, the cytotoxicity call is “inactive”.

Regarding `CNC(=O)C[C@H]1Nc2ccccc2NC1=O`, the cytotoxicity call was “inactive”.
